{
  "source": "PubChem BioAssay (EPA / NIEHS)",
  "note": "Records with an inconclusive call do not appear. The source made the active and inactive calls. Rule for the calls: active = hit-call score of the fitted dose curve at least 0.9, where 1 is the maximum; inconclusive = response in the unintended direction; inactive = score below 0.9.",
  "data": [
    {"assay": "Tanguay_ZF_120hpf_PE_legacy: (Legacy) Oregon State University Tanguay Lab 120 Hour Post-fertilization zebrafish Assay for Pericardial Edema (AID 2283640);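 for AC50: potency for increased incidence of pericardial edema versus DMSO baseline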", "protocol": "Tanguay_ZF_120hpf_legacy is a whole embryo, multiplexed endpoint assay using zebrafish larvae exposed for 120 hours post fertilization on a 96-well plate.Tanguay_ZF_120hpf_PE_legacy is one of one assay component(s) measured or calculated from the Tanguay_ZF_120hpf_legacy assay. It is designed to make measurements of zebrafish development as detected with brightfield microscopy of developing zebrafish embryos.Data from the assay component Tanguay_ZF_120hpf_PE_legacy was analyzed into 1 assay endpoints. This assay endpoint, Tanguay_ZF_120hpf_PE_legacy, was analyzed in the positive analysis fitting direction relative to DMSO as the negative control and baseline of activity. Using a type of morphology reporter, gain-of-signal activity can be used to understand changes in developmentals as they relate to the whole embryo. To generalize the intended target to other relatable targets, this assay endpoint is annotated to the zebrafish development intended target family, where the subfamily is embryonic morphogenesis.\nZebrafish husbandry: Tropical 5D wild-type adult zebrafish were housed in at an approximate density of 1000 per 100 gallon tank at the Sinnhuber Aquatic Research Laboratory, Oregon State University, Corvallis, OR. Each tank was kept at standard laboratory conditions of 28C on a 14-h light/10-h dark photoperiod in fish water consisting of reverse osmosis water supplemented with a commercially available salt (Instant Ocean). Spawning funnels were placed into the tanks the night prior, and embryos were collected and staged. […] Ten microliters of each row of dilution plate 2 was added to 2 exposure plates. The final DMSO concentration used was 0.64% (vol/vol). Thirty-two embryos were also exposed to 5uM trimethyltin chloride (positive control). Plates were sealed to prevent evaporation and foil covered to reduce light exposure and kept in a 28C incubator. Embryos were statically exposed until 120 hpf. At 24 hpf, embryos were assessed for photomotor response using a custom photomotor response analysis tool (PRAT) and for developmental toxicity endpoints (MO24: mortality at 24 hpf, DP: developmental progression, SM: spontaneous movement, and NC: notochord distortion). At 120 hpf, locomotor activity was measured using Viewpoint Zebralab and assessed for 18 endpoints. Zebrafish acquisition and analysis program (ZAAP), a custom program designed to inventory, acquire, and manage zebrafish data, was used to collect developmental endpoints as either present or absent (i.e., binary responses were recorded). If mortality occurred for an embryo (at either 24 or 120 hpf), the non-mortality endpoints were not measured.", "values": [
      {"compound": "CCCC(=O)OCCC(C)C", "outcome": "inactive"},
      {"compound": "CN(C[C@@H](CC[N+]12CCC(C3CCCCC3)(CC1)CC2)c1ccc(Cl)c(Cl)c1)C(=O)c1cc(C(F)(F)F)cc(C(F)(F)F)c1", "outcome": "inactive"},
      {"compound": "CC1=CC(=O)/C(=C(/C)O)C(=O)O1", "outcome": "inactive"},
      {"compound": "O=CCCCC=O", "outcome": "inactive"},
      {"compound": "Cc1c2ccccc2c(C)c2c1ccc1ccccc12", "AC50": "4.18 µM (active)"},
      {"compound": "COc1ccc2cc(S(=O)(=O)N[C@H](CC(=O)N[C@H](Cc3ccc(CN4[C@H](C)CCC[C@@H]4C)cc3)C(=O)N(C)C(C)C)c3ccc4c(c3)OCO4)ccc2c1", "outcome": "inactive"},
      {"compound": "O=C(O)c1ccccc1C(=O)OCc1ccccc1", "outcome": "inactive"},
      {"compound": "CC(C)(C)c1csc(-c2cc3cc(OCc4ccccc4CC(=O)O)ccc3o2)n1", "outcome": "inactive"},
      {"compound": "Oc1ccccc1", "outcome": "inactive"},
      {"compound": "CCCCOC(=O)c1ccc(O)cc1", "AC50": "35.5 µM (active)"},
      {"compound": "O=C(O)Cc1cc(I)c(Oc2ccc(O)c(I)c2)c(I)c1", "outcome": "inactive"},
      {"compound": "Clc1cc(Cl)c2c(c1)N=C1CCCCCN1C2", "AC50": "24.9 µM (active)"},
      {"compound": "C[C@]12CC[C@@H]3c4ccc(O)cc4CC[C@H]3[C@@H]1CC[C@H]2O", "outcome": "inactive"},
      {"compound": "NC(=O)c1nc(-c2cccc(-c3cc(F)ccc3OCC(F)(F)C(F)(F)F)c2)n[nH]1", "AC50": "28.1 µM (active)"},
      {"compound": "c1ccc2n[nH]nc2c1", "outcome": "inactive"},
      {"compound": "C[C@]12CC[C@@H]3c4ccc(O)cc4CC[C@H]3[C@@H]1CCC2=O", "outcome": "inactive"},
      {"compound": "OC12N=C(c3ccccc3)SC1Cc1cc(Cl)ccc12", "note": "(stereo not given)", "AC50": "45.8 µM (active)"},
      {"compound": "CN1C(=O)CC[C@H]1c1cccnc1", "outcome": "inactive"},
      {"compound": "CCCCCCCCCCCC[N+](C)(C)C", "outcome": "inactive"},
      {"compound": "CCCCCCCCCCCCO", "outcome": "inactive"},
      {"compound": "CC1(C)NC(=O)N(c2ccc([N+](=O)[O-])c(C(F)(F)F)c2)C1=O", "outcome": "inactive"},
      {"compound": "Oc1ccc2ccccc2c1", "outcome": "inactive"},
      {"compound": "O=C(Nc1ccc(Cl)cc1)Nc1ccc(Cl)c(Cl)c1", "outcome": "inactive"},
      {"compound": "COCC(C)OCC(C)OCC(C)O", "note": "(stereo not given)", "outcome": "inactive"},
      {"compound": "c1ccc2ccccc2c1", "outcome": "inactive"},
      {"compound": "Cc1ccc2oc(CN(Cc3ccccc3)C(=O)Nc3c(F)cc(F)cc3F)c(-c3ccc(Cl)cc3)c2c1", "outcome": "inactive"},
      {"compound": "CC(C)(c1cc(Br)c(O)c(Br)c1)c1cc(Br)c(O)c(Br)c1", "outcome": "inactive"},
      {"compound": "O=C(OCCCCCCOC(=O)c1ccccc1)c1ccccc1", "outcome": "inactive"},
      {"compound": "CC(O)CC(C)(C)O", "note": "(stereo not given)", "outcome": "inactive"},
      {"compound": "O=c1ccc2ccccc2o1", "outcome": "inactive"},
      {"compound": "O=C(O)c1ccccc1-n1cc(C(=O)O)c(=O)c2cc(Nc3c(F)cc(F)cc3Cl)c(Cl)cc21", "outcome": "inactive"},
      {"compound": "CCCCCc1ccc(N)cc1", "outcome": "inactive"},
      {"compound": "Clc1ccccc1C(c1ccccc1)(c1ccccc1)n1ccnc1", "AC50": "24.8 µM (active)"},
      {"compound": "Cc1occc1C(=O)Nc1ccc(C(=O)N2CCC(F)(F)/C(=C\\C(=O)N3CCC(N4CCCCC4)CC3)c3ccccc32)cc1", "outcome": "inactive"},
      {"compound": "CCCCCCCCCC(=O)O", "outcome": "inactive"},
      {"compound": "O=C(O)Cn1c(=O)n(Cc2ccc(Br)cc2F)c(=O)c2ccc(Cl)cc21", "outcome": "inactive"},
      {"compound": "CCCCCCCCCCCO", "outcome": "inactive"},
      {"compound": "CC(=O)N1CCN(c2ccc(OC[C@H]3CO[C@](Cn4ccnc4)(c4ccc(Cl)cc4Cl)O3)cc2)CC1", "outcome": "inactive"},
      {"compound": "CCN(CC)C(=O)c1cc(S(=O)(=O)Cc2ccccc2)c(N2CCC(c3ccccc3)CC2)cc1N(CC)CCN(C)C", "outcome": "inactive"},
      {"compound": "O=c1c(-c2ccc(O)cc2)coc2cc(O)cc(O)c12", "outcome": "inactive"}
    ]}
  ]
}
